What all share (experiment): NCI-60 one-dose screen, 48 h (100 = growth as untreated, 0 = no growth, -100 = all killed)
Details in all cases: 10 µM unless noted

Assay [1] concerns T-47D breast.
The subject of assay [2] is BT-549 breast.
Assay [3] concerns MDA-MB-435 melanoma.
The test system of assay [4] is SW-620 colon.
The test system of assay [5] is MCF7 breast.
Assay [6] deals with HCT-116 colon.
The test system of assay [7] is HCC-2998 colon.
Assay [8] relates to KM12 colon.

These results are taken from PubChem BioAssay (NCI).

About 83,000 compounds went through this panel and 20% of them were active in at least one assay; those are over-represented in the sample as a whole.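 The test compound was applied at a single concentration to cells in 96-well plates for 48 hours, and percent growth was recorded.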 Values without a mark were called inactive. Activity calls are given as the source filed them. Rule for the calls: active = growth percent below 10; inactive = the rest.

Regarding `O=C1c2cccc3cccc(c23)C(=O)N1Nc1nc(NC2CCCCC2)nc(N2CCOCC2)n1`, the growth is 88.4% in assay [1]; 110% in assay [2]; 103% in assay [3]; 98.1% in assay [4]; 89.3% in assay [5]; 93.6% in assay [6]. The results for the growth in assay [7] and in assay [8] were 111% and 98.9%, respectively.

`COc1cc(CNS(=O)(=O)c2ccc(C)cc2)ccc1OCc1cn(-c2ccccc2)nn1`: the growth is 66.5% in assay [1]; 88.1% in assay [2]; 99.9% in assay [3]; 98.9% in assay [4]; 92.7% in assay [5]; 85.1% in assay [6]. Further, the values for the growth in assay [7] and in assay [8] were 117% and 99.4%, respectively.

As for `S=c1nc(-c2ccccc2)oc(=NC2CCCCC2)n1C1CCCCC1`, the growth is 35.4% in assay [1]; 82.4% in assay [2]; 67.9% in assay [3]; 5.42% (active) in assay [4]; 12.7% in assay [5]; 18.5% in assay [6]. Moreover, the growth in assay [7] is 73.7%; in assay [8], 10.7%.

As to `COc1cc2cc(Oc3ccc(NC(=O)Nc4ccc(Cl)c(Cl)c4)cc3)c(C)nc2cc1OCCN1CCOCC1`, the growth in assay [1] is 75.1%; in assay [2] it was 72.5%; in assay [3], 91.8%; in assay [4], 104%; in assay [5], 60.1%; in assay [6], 86.1%. The growth in assay [7] is 116%; in assay [8], 91.7%.

Regarding `Cc1nc(S(=O)(=O)c2ccccc2)c(S(=O)(=O)Cc2ccc([N+](=O)[O-])cc2)o1`, the growth in assay [1] is 77%; in assay [2], 87.7%; in assay [3], 101%; in assay [4], 90.9%; in assay [5] it was 74.2%; in assay [6] it was 86.6%. In addition, the growth in assay [7] is 97.7%; in assay [8], 106%.

With `COc1ccc(-c2cc3c4c(nc5ccccc5c4c2)CC(c2cc(OC)c(OC)c(OC)c2)O3)cc1` (stereo not drawn), the growth in assay [1] was 14.1%; in assay [2], 64.6%; in assay [3], 56.4%; in assay [4], 37.9%; in assay [5] it was 61.3%; in assay [6], 1.01% (active). In addition, the growth in assay [7] is 43.1%; in assay [8], 60.4%.

For the molecule `CCCCn1c(=O)c(-c2cc(-c3ccc(Cl)cc3)nc(-c3ccc(Cl)cc3)c2)cc2ccc(Cl)cc21`, the growth in assay [1] is 99.6%; in assay [2], 105%; in assay [3] it was 103%; in assay [4] it was 100%; in assay [5] it was 93.1%; in assay [6], 105%. In addition, the growth in assay [7] is 103%; in assay [8], 99.3%.

Consider `COc1cc2cc(Oc3ccc(NC(=O)Nc4cc(C(F)(F)F)cc(C(F)(F)F)c4)cc3)c(C)nc2cc1OCCN1CCOCC1`, for which the growth in assay [1] is 26.1%; in assay [2], 68.1%; in assay [3], 22.3%; in assay [4], 20.3%; in assay [5], 7.15% (active); in assay [6] it was 10.3%. Also, the figures for the growth in assay [7] and in assay [8] were 38.6% and 13.3%, respectively.

On to `CCOC(=O)Nc1ccc(C(=O)/C=C/c2ccccc2)cc1`, for which the growth in assay [1] is 84.3%; in assay [2], 95.1%; in assay [3], 44.6%; in assay [4] it was 73.9%; in assay [5], 0.358% (active); in assay [6] it was 6.33% (active). Besides, the growth in assay [7] is 34.4%; in assay [8], 8.51% (active).

On to `C#Cc1cccc(NC(=O)Nc2ccccc2NC(=O)CCl)c1`, for which the growth in assay [1] is 1.49% [8.25 µM] (active); in assay [2], -27% [8.25 µM] (active); in assay [3], -68.7% [8.25 µM] (active); in assay [4] it was -5.75% [8.25 µM] (active); in assay [5], 0.96% [8.25 µM] (active); in assay [6], 0.401% [8.25 µM] (active). The growth in assay [7] was -29.4% [8.25 µM] (active); in assay [8] it was -37.6% [8.25 µM] (active).

For the molecule `Cc1cc(O)c(C2=NN(c3ccc(S(N)(=O)=O)cc3)C(c3ccccc3O)C2)cc1Cl` (stereo not drawn), the growth in assay [1] was 21.6%; in assay [2], 99.7%; in assay [3], 10%; in assay [4], -0.676% (active); in assay [5], 7.94% (active); in assay [6], -92.9% (active). Also, the values for the growth in assay [7] and in assay [8] were -75% (active) and -60.4% (active), respectively.

`COc1ccc(C2CC(c3ccc(Nc4ccnc5cc(Cl)ccc45)cc3)=NN2C=O)cc1` (stereo not drawn): the growth in assay [1] was 51.1%; in assay [2], 63.7%; in assay [3], -3.72% (active); in assay [4], 70.9%; in assay [5], 40.3%; in assay [6] it was 55.7%. In addition, the growth in assay [7] is 57.8%; in assay [8], 66.2%.

For the molecule `O=C(Nc1nc2ccc(F)cc2s1)c1cccnc1Nc1ccc(Cl)cc1Cl`, the growth in assay [1] was 0.802% (active); in assay [2] it was -9.44% (active); in assay [3], 26.3%; in assay [4], 20.2%; in assay [5], 13%; in assay [6], 11%. Further, the growth was 8.35% (active) in assay [7] and 9.49% (active) in assay [8].

For the molecule `CCOC(=O)CC1C(COC(=O)NC)OC(n2cnc3c(NC(=O)Nc4ccccc4)ncnc32)C1O[Si](C)(C)C(C)(C)C` (stereo not drawn), the growth in assay [1] was 29.1%; in assay [2], 64.5%; in assay [3] it was 49.3%; in assay [4], 72.2%; in assay [5] it was 11.7%; in assay [6], 17.1%. Further, the growth is -8.59% (active) in assay [7] and 31.2% in assay [8].

`CN1CCN(c2ccc(-c3ccc4ncc(C#N)c(Nc5ccc(F)c(Cl)c5)c4c3)cc2)CC1`: the growth was 60.7% in assay [1]; 63.3% in assay [2]; 21.6% in assay [3]; 21.5% in assay [4]; 51.4% in assay [5]; 18.2% in assay [6]. Besides, the growth is 48.6% in assay [7] and 57.2% in assay [8].

Take `COc1ccc(C2CC(c3ccc(Nc4nc(Nc5ccc(F)cc5)nc(Nc5ccc(Cl)cc5)n4)cc3)=NN2C(C)=O)cc1` (stereo not drawn): the growth in assay [1] is 72.5%; in assay [2], 143%; in assay [3] it was 97.1%; in assay [4], 109%; in assay [5], 105%; in assay [6], 94.6%. The growth in assay [7] is 99.7%; in assay [8], 135%.
